From PubChem
Only some compounds are listed: those with a hit (about 2.6% of all), similar ones and a draw of the others.
Peg3 prom inh = reduces Peg3 promoter-driven luciferase expression in HeLa; HeLa PEG-Prom luciferase reporter, luminescence, overnight; inhibition, % at 20 µM; 360,000 compounds, 1.7% hits;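 active = inhibition of at least 50% at 20 µM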
KKLEB tox = CF airway cell cytotoxicity counter-screen; KKLEB CF airway cells viability, ATPlite luminescence, overnight; active compounds read low; cells stimulated with P. aeruginosa culture filtrate; 360,000 compounds, 0.36% hits; activity change (cytotoxicity), % at 5 µM;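 active = corrected activity change at or below -50% at 5 µM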
HIF-2a inh = HIF-2a inhibition; 786-0 RCC cells HIF-2a reporter, luciferase luminescence, overnight; inhibition, % at 18.8 µM; 360,000 compounds, 0.72% hits; AID 624352;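 active = inhibition of the luminescence signal of 40% or more relative to plate controls, in a single-dose primary screen at 18.75 µM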
Shn3 inh set2 = Schnurri-3 reporter inhibition in Clone20 osteoblasts; inhibition, % at 12.5 µM; Clone20 osteoblast Shn3 3'UTR firefly luciferase, 24 h; 360,000 compounds, 0.52% hits;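 active = mean inhibition of at least 75% with every replicate also reaching 75%; inconclusive = mean inhibition at least 75% but some replicate below; inactive = mean inhibition below 75%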;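 note: 0% = median of neutral control wells and 100% = pilot-screen positive control compound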
CF NFkB block = cystic fibrosis NF-kB activation inhibition; KKLEB NF-kB-GFP reporter, PAF-induced, GFP fluorescence overnight; inhibition, % at 5 µM; 360,000 compounds, 0.86% hits;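 active = at least 50% inhibition at 5 µM, scaled per plate between neutral and stimulator controls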;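 note: PAF is a Pseudomonas aeruginosa culture filtrate used as stimulus; plate controls were PAF-stimulated DMSO wells for no effect and unstimulated DMSO wells for full effect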
An asterisk follows results filed as active.

What do the screens show for `Cc1cc(C2=NNC(=NC3CC3)SC2)c(C)n1-c1ccccc1`?
Peg3 prom inh: 103*; KKLEB tox: -14; HIF-2a inh: 91*; Shn3 inh set2: 94*; CF NFkB block: -10

What do the screens show for `Cc1ccc(S(=O)(=O)N2C(=O)CCC2C(=O)Nn2cnnc2)cc1` (stereo not drawn)?
Peg3 prom inh: 20; KKLEB tox: -6; HIF-2a inh: 5; Shn3 inh set2: -6; CF NFkB block: 1

What do the screens show for `CC(=O)NC(c1ccc(F)c(F)c1)c1nc(-c2cccc(C(C)C)c2)cs1` (stereo not drawn)?
Peg3 prom inh: 23; KKLEB tox: 3; HIF-2a inh: -7; Shn3 inh set2: 1; CF NFkB block: -9

How did CC(=O)Nc1ccc(-c2ccnc3c2CC(C)(C(=O)NCc2ccc(N4CCN(C)CC4)cc2)O3)cc1 (stereo not drawn) do in these assays?
Peg3 prom inh: -8; KKLEB tox: -2; HIF-2a inh: 2; Shn3 inh set2: 8; CF NFkB block: 6

Results for CCOC(=O)C(=Cc1ccc(Br)cc1)C(=O)OCC ?
Peg3 prom inh: 23; KKLEB tox: -31; HIF-2a inh: 24; Shn3 inh set2: -10; CF NFkB block: 52*

How did Oc1ccc(C[C@H]2CNC(=S)N2CC2CCCN2C[C@H](Cc2ccccc2)N2C[C@H](Cc3ccc(O)cc3)N(CCc3ccccc3)C2=S)cc1 (stereo partly drawn) do in these assays?
Peg3 prom inh: 68*; KKLEB tox: -2; HIF-2a inh: -47; Shn3 inh set2: 29; CF NFkB block: 41

How did O=C(c1cc2cc([N+](=O)[O-])ccc2s1)N1CCCCC1 do in these assays?
Peg3 prom inh: -90; KKLEB tox: 0; HIF-2a inh: -135; Shn3 inh set2: -3; CF NFkB block: -1

Results for O=C(/C=C/c1ccc(Br)cc1)c1ccco1 ?
Peg3 prom inh: 90*; KKLEB tox: -9; HIF-2a inh: -51; Shn3 inh set2: 17; CF NFkB block: 27

What do the screens show for `CCOC(=O)c1c(NC(=O)CSc2nnnn2-c2ccccc2)sc2c1CC(C)(C)NC2(C)C`?
Peg3 prom inh: 55*; KKLEB tox: -17; HIF-2a inh: 3; Shn3 inh set2: 20; CF NFkB block: 8

How did C[C@@H]1CN([C@@H](C)CO)C(=O)c2cccc(NC(=O)Nc3ccc(F)cc3)c2O[C@@H]1CN(C)Cc1ccc(Oc2ccccc2)cc1 do in these assays?
Peg3 prom inh: 38; KKLEB tox: -14; HIF-2a inh: -3; Shn3 inh set2: 38; CF NFkB block: 11

How did N#Cc1ccc(Nc2nc(-c3ccc(O)cc3O)cs2)cc1C(F)(F)F do in these assays?
Peg3 prom inh: 103*; KKLEB tox: 10; HIF-2a inh: -59; Shn3 inh set2: 12; CF NFkB block: 6

Results for CSC1SCC2C(=O)N(C)C(C(C)C)C(=O)OCC(NC(=O)c3cnc4ccccc4n3)C(=O)NC(C)C(=O)N(C)C1C(=O)N(C)C(C(C)C)C(=O)OCC(NC(=O)c1cnc3ccccc3n1)C(=O)NC(C)C(=O)N2C (stereo not drawn) ?
Peg3 prom inh: 99*; KKLEB tox: -37; HIF-2a inh: 63*; Shn3 inh set2: 94*; CF NFkB block: 96*

How did COC(=O)c1cnc(Nc2nc(C(N)Cc3ccccc3)cs2)nc1C(F)(F)F (stereo not drawn) do in these assays?
Peg3 prom inh: 52*; KKLEB tox: -14; HIF-2a inh: -15; Shn3 inh set2: -12; CF NFkB block: -4

Results for CCc1nnc(NC(=O)COc2ccccc2[N+](=O)[O-])s1 ?
Peg3 prom inh: -53; KKLEB tox: 15; HIF-2a inh: -109; Shn3 inh set2: -16; CF NFkB block: -7

What do the screens show for `Cc1ccc2nc(NNC(=O)c3ccc(S(=O)(=O)N4CCc5ccccc5C4)cc3)sc2c1`?
Peg3 prom inh: 44; KKLEB tox: -14; HIF-2a inh: 18; Shn3 inh set2: 94*; CF NFkB block: 16

Results for O=C(NCc1ccccc1)C1=C[C@@H](C2CC2)C[C@@H](OCc2ccc(CO)cc2)O1 ?
Peg3 prom inh: -5; KKLEB tox: -5; HIF-2a inh: -22; Shn3 inh set2: -8; CF NFkB block: -16

What do the screens show for `CCn1c(O)c(N=NC(=O)CNC(=O)c2cccnc2)c2ccccc21`?
Peg3 prom inh: 12; KKLEB tox: 5; HIF-2a inh: 13; Shn3 inh set2: 4; CF NFkB block: -3

Results for CC1=C(/C=C/C(C)=C/C=C/C(C)=C/C(=O)O)C(C)(C)CCC1 ?
Peg3 prom inh: 12; KKLEB tox: -8; HIF-2a inh: 14; Shn3 inh set2: 18; CF NFkB block: 73*

How did Cc1cc(CSc2ccccc2)ccc1NC(=O)c1ccc(C)c([N+](=O)[O-])c1 do in these assays?
Peg3 prom inh: -2; KKLEB tox: -12; HIF-2a inh: 11; Shn3 inh set2: 12; CF NFkB block: 7

What do the screens show for `COc1ccc(S(=O)(=O)N2CCCCC2)cc1NC(=O)CN(Cc1ccco1)Cc1ccco1`?
Peg3 prom inh: 54*; KKLEB tox: 16; HIF-2a inh: 15; Shn3 inh set2: 77; CF NFkB block: 2

What do the screens show for `CCCCNC(=O)C1(C)CCCCN1C(=O)c1ccno1` (stereo not drawn)?
Peg3 prom inh: 2; KKLEB tox: 4; HIF-2a inh: 6; Shn3 inh set2: -11; CF NFkB block: 5

How did COc1ccc(CC(=O)Nc2cc(Cl)ccc2O)cc1 do in these assays?
Peg3 prom inh: -10; KKLEB tox: -6; HIF-2a inh: -19; Shn3 inh set2: 4; CF NFkB block: -10

How did COc1ccccc1N(Cc1ccccc1)S(=O)(=O)c1cccc(C(=O)NC2CC(C)(C)NC(C)(C)C2)c1 do in these assays?
Peg3 prom inh: 87*; KKLEB tox: -18; HIF-2a inh: 5; Shn3 inh set2: -4; CF NFkB block: 15

Results for COc1ccc(C(O)c2nc(-c3cccc(C(F)(F)F)c3)cs2)cc1 (stereo not drawn) ?
Peg3 prom inh: 10; KKLEB tox: 8; HIF-2a inh: -10; Shn3 inh set2: 5; CF NFkB block: -33

Results for COc1ccc2c(C)cc(SCC(=O)Nc3ccc(Cl)cn3)nc2c1 ?
Peg3 prom inh: 25; KKLEB tox: -52*; HIF-2a inh: 20; Shn3 inh set2: 9; CF NFkB block: 52*

How did O=C(NC(=O)c1ccc(F)cc1F)Nc1ccc(Cl)cc1 do in these assays?
Peg3 prom inh: -120; KKLEB tox: 8; HIF-2a inh: -210; Shn3 inh set2: -107; CF NFkB block: 0

What do the screens show for `Cc1cccc(C(=O)Nc2nsc(N)n2)c1`?
Peg3 prom inh: -2; KKLEB tox: -8; HIF-2a inh: -1; Shn3 inh set2: -3; CF NFkB block: 7

What do the screens show for `CN(CC(=O)Nc1ccc(F)cc1)C(=O)c1ccc(OCc2ccccc2)cc1`?
Peg3 prom inh: -35; KKLEB tox: 0; HIF-2a inh: -30; Shn3 inh set2: 3; CF NFkB block: -32

Results for COc1ccc(CNC(=O)CN(C(=O)c2csnn2)c2ccc(C(C)=O)cc2)cc1 ?
Peg3 prom inh: -47; KKLEB tox: 6; HIF-2a inh: -89; Shn3 inh set2: -34; CF NFkB block: 13

Results for COc1ccccc1CNc1nc(NCc2ccccc2OC)c2sccc2n1 ?
Peg3 prom inh: 58*; KKLEB tox: -11; HIF-2a inh: 17; Shn3 inh set2: 87*; CF NFkB block: 7

Results for C#Cc1ccc([C@@H]2C=C(C(=O)N3CCN(Cc4ccccc4)CC3)O[C@H](OCCCCO)C2)cc1 ?
Peg3 prom inh: 12; KKLEB tox: -3; HIF-2a inh: 16; Shn3 inh set2: 93*; CF NFkB block: 22
